Sampled rows, rich in hits. Any-hit rate of the full collection: about 6%.
DRD3 agonist = agonists of human D3 dopamine receptor. P35462. D3R DiscoveRx beta-arrestin cells, luminescence, 90 min. max activation, %. hit rate 0.58% among 410,000; in the data active means max activation above about 30%
Target sequence (P35462 whole entry, looked up): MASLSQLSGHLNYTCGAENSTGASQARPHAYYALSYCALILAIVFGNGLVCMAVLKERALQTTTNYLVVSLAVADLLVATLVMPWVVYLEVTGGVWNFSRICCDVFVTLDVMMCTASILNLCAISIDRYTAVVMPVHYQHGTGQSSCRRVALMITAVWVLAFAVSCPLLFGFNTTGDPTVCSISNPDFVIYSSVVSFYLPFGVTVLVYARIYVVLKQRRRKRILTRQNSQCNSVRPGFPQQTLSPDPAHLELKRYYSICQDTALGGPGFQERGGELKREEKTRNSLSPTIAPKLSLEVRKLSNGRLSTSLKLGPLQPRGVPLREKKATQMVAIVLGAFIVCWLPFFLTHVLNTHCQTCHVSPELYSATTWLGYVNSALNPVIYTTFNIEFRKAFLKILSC
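Agonist mode: compounds and dopamine controls were applied to plated cells for 90 min at 37 degrees C after an overnight attachment at 1500 cells/well. Luminescent read-out followed 30 - 60 minutes at room temperature with DiscoveRx detection reagent.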
DRD3 antagonist = D3 dopamine receptor (human) antagonism. P35462. D3R cells, DiscoveRx beta-arrestin luminescence, antagonist mode; active compounds read low. max response, negative = inhibition, %. hit rate 2.5% among 360,000. AID 652054; in the data active means max response below about -50%; inconclusive means no clear call, values can overlap the other calls
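Cells expressing the human receptor were seeded at 1500 cells/well, incubated overnight at 37 degrees C in 5% CO2, then exposed to library compounds with dopamine controls for 90 minutes at 37 degrees C before luminescent detection.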
Chronic BCR inh = inhibitors of chronic active B-cell receptor signaling. ABC-DLBCL IkBa-CBG/CBR reporter, luminescence ratio, 4 h. Potency, µM (series often up to 46.1 µM), actives largely listed as inhibitors. hit rate 0.05% among 340,000; active means well fitted inhibition curve with a large enough effect in the signal ratio, with a control signal flat, not every such curve was filed as active; inconclusive means small, poorly fitted or top-dose-only effect, or effect the other way, or a change in a side signal; the % refers to the signal ratio
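Compounds up to 46 uM were incubated four hours with TMD8 cells whose green CBG68 luciferase is fused to IkappaBalpha; red CBR luminescence normalised the signal, and concentration-effect curves were fitted to fusion, red and ratio data.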
D1 potentiator = enhances dopamine response at the human D1 receptor. P21728. HEK293 TREx D1 cells, calcium flux, dopamine EC20 potentiation. potentiation, % at 10 µM. hit rate 0.036% among 360,000. AID 504651; in the data active means potentiation above about 30%
D1 antagonist = blocks dopamine activation of the human D1 receptor; P21728; HEK293 TREx D1 cells, calcium flux, dopamine EC80; active compounds read low; activity change, negative = inhibition, % at 10 µM; hit rate 3.2% among 360,000; AID 504652; in the data active means activity change below about -30%
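Inducible Hek293 Trex D1 cells (tetracycline, overnight, 30 C). Calcium dye 30–90 min RT. Antagonist mode: EC80 dopamine added after 180 s compound read.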
D1 agonist = agonists of human D1 dopamine receptor | hit rate 1% among 360,000 | P21728 | activation, % at 2 µM | HEK293 T-REx D1 cells, calcium flux, agonist mode | AID 504660; in the data active means activation above about 30%
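Agonism was scored from calcium flux recorded over 180 s (1 read/s) after pintool compound addition, following a 10-cycle baseline. Cells were inducible force-coupled HEK293 TREx D1, plated overnight at 30 C and loaded with no-wash calcium dye.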
Hits are given with their value; . = inactive; ? = inconclusive; / = not tested or not shown.

SMILES	DRD3 agonist	DRD3 antagonist	Chronic BCR inh	D1 potentiator	D1 antagonist	D1 agonist
CN(Cc1c(C(=O)N/N=C/c2ccccc2O)nnn1-c1nonc1N)C1CCCCC1	.	.	/	/	/	/
CC(C)(C)c1ccccc1OCCCCN1CCCC1	.	-68	.	.	.	.
Cc1ccccc1CNC(=O)CN(c1cccc([N+](=O)[O-])c1)S(C)(=O)=O	.	.	.	.	.	.
COc1ccc(COc2ncnc3ccc(Br)cc23)cc1F	.	.	.	32	.	.
CC(CN(C)Cc1ccccc1)OC(=O)c1cccc(F)c1 (configuration not stated)	.	-60	.	.	.	.
Cc1ccc(N2CC(C(=O)Nc3nnc(SCc4ccccn4)s3)CC2=O)cc1 (configuration not stated)	.	.	.	.	.	.
CCn1c2ccccc2c2cc(CN3CCN(Cc4ccc(Br)cc4)CC3)ccc21	.	/	/	.	.	.
Cc1noc(C)c1COc1ccccc1C(=O)N(C)CC(=O)Nc1ccc(F)cc1	.	.	.	34	.	.
COc1cc(/C=C(\C#N)C(=O)Nc2ccccc2)ccc1OCCN1CCOCC1	.	.	.	.	.	.
COC(=O)c1c(-c2ccc(OC)cc2)oc2ccc(-c3ccc(OC)nc3)cc12	40	.	.	.	.	.
O=C(NCC(c1ccc(F)cc1)N1CCOCC1)c1nn(-c2ccccc2)c(=O)c2ccccc12 (configuration not stated)	.	-83	.	/	.	.
Cc1ccc(S(=O)(=O)Nc2cc(Cl)ccc2-n2cncn2)cc1	.	.	.	.	-38	.
CC(CCc1ccccc1)NS(=O)(=O)c1ccccc1 (configuration not stated)	.	.	?	.	-37	.
O=C(NCc1ccccc1Cl)c1ccc(CS(=O)Cc2ccc(Cl)cc2)o1 (configuration not stated)	.	.	.	.	-46.0	.
O=C(Nc1nc(-c2ccc(-c3ccccc3)cc2)cs1)c1cc([N+](=O)[O-])ccc1N1CCOCC1	.	.	.	.	-36	.
COc1cccc(CN2CCN(C(=O)c3ccco3)CC2)c1	37	.	.	.	.	.
CC(=O)C1=C(O)C(=O)N(Cc2ccco2)C1c1ccccc1F (configuration not stated)	.	.	.	.	.	.
COc1ccc(CN(Cc2ccco2)c2cnc(S(C)(=O)=O)nc2C(=O)Nc2ccc(C)c(C)c2)cc1	.	/	/	.	.	.
CC(=O)c1cc(C#N)c(Oc2ccccc2)nc1C	.	.	/	/	/	/
Cc1ccc(CCNC(=O)CCS(=O)(=O)c2cc3c(cc2Cl)NC(=O)CO3)cc1	.	/	/	.	.	.
Cc1cc(=O)oc2cc(OCc3ccc(C(=O)N4CCN(c5ccccc5)CC4)cc3)ccc12	.	.	.	.	-37	.
c1cnc(N2CCN(c3ncnc4c3oc3ccccc34)CC2)nc1	/	/	.	.	.	.
Cc1ccc2oc(=O)c3cnn(CC(=O)N4CCN(c5cc(Cl)ccc5C)CC4)c3c2c1	.	/	/	.	.	.
O=C(Nc1ccc(F)cc1)Nc1csc2c1CCCC2	.	/	/	.	-32	.
O=C1C(c2ccc(F)cc2)N(Cc2ccccc2Cl)C(=O)CN1C1CCCCC1 (configuration not stated)	.	/	.	.	-42.4	.
SMILES	DRD3 agonist	DRD3 antagonist	Chronic BCR inh	D1 potentiator	D1 antagonist	D1 agonist
N/C(Cc1nc(-c2ccc(Br)cc2)cs1)=N\O	.	.	?	.	-46.9	.
OC(CNCCNc1ncccc1C(F)(F)F)Cn1ccc2ccccc21 (configuration not stated)	.	?	?	.	-36	.
Cn1nc(C(F)(F)F)c(-c2ccc(F)cc2)c1NC(=O)Nc1ccc(F)cc1	.	.	.	.	-67	31
CN(CC(=O)Nc1cccc(F)c1)C(=O)c1ccc(-n2cncn2)c([N+](=O)[O-])c1	.	.	.	.	-39.6	.
O=C(NCc1ccccc1)c1onc(CSc2ccccc2)c1C(=O)NCC1CC1	.	.	.	.	-51	46
Cc1nc2nc(CNC(=O)c3cccc(F)c3)nn2c(C)c1CCC(=O)Nc1ccc(F)cc1	.	/	/	.	.	.
O=c1[nH]cnc2c1c(-c1ccccc1)cn2-c1ccc(Br)cc1	.	?	.	.	-45.3	.
CCNc1ccc(S(=O)(=O)C(F)(F)F)cc1NC(=O)C12CCC(CC1)C2	.	.	.	.	.	.
Cc1nc(-c2ccc(Cl)cc2)sc1C1(C)CC(c2ccccc2Br)=NO1 (configuration not stated)	57	.	/	/	/	/
CC1CC2=C(C(=O)O1)C(c1ccc(Cl)cc1)Nc1ccccc1N2 (configuration not stated)	.	-52	.	.	.	.
COC(c1ccccc1)c1nnc(CCC(=O)N(C)CCCC2CCCC2)o1 (configuration not stated)	.	.	.	.	-32.5	.
COc1ccc(N(C(=O)c2ccco2)S(=O)(=O)c2ccc(F)cc2)cc1	.	?	.	.	-58	.
COc1ccccc1C1CCN(Cc2ccc(C)cc2)CC1	.	?	?	.	.	.
COc1ccc(C(=O)CC(=O)C(=O)Nc2c(C)cccc2C)cc1	.	.	?	.	.	.
O=C(Nc1cccc(-n2cnnn2)c1)c1ccccc1Br	.	.	?	.	.	.
CCOC(=O)CSc1nc(C2CC2)cc(-c2ccc(Cl)cc2)c1C#N	.	.	.	.	-87	.
Cc1cccc(C)c1OCC(=O)NC1CC1	.	.	.	.	-47	.
CCOc1ccc(S(=O)(=O)NCCc2csc3nc(-c4cccc(C)c4)nn23)cc1	.	/	.	.	/	.
Cc1ccc(-n2c3c(c(=O)[nH]c2=O)C(NC(=O)C(C)(C)C)(C(F)(F)F)C(=O)N3)cc1 (configuration not stated)	.	/	/	.	-73.7	.
CCCCCCSc1nsc(NC(=O)CCC)n1	.	.	?	.	-39	.
COC(=O)c1[nH]c2cc(OC)ccc2c1NC(=O)CCN1CCCCC1	.	.	.	.	.	.
O=C(c1cc(-c2ccccn2)nc2c(Cl)cccc12)N1CCN(C(=O)C2CCCO2)CC1 (configuration not stated)	.	-51	.	.	.	.
Cc1sc(NC(=O)CSc2nnnn2C2CCCCC2)c(C#N)c1C	.	.	.	.	-33.5	.
O=C(NCc1ccccc1)c1ccc2c(=O)n(CCCN3CCCC3=O)c(=S)[nH]c2c1	.	-52	?	.	.	.
COc1cccc(CNS(=O)(=O)c2ccc3c(c2)N(C(C)=O)CCO3)c1	.	.	.	.	-89.9	.
C[C@H]1CN([C@@H](C)CO)C(=O)CCCn2nncc2CO[C@H]1CN(C)C(=O)Nc1ccnc(N2CCOCC2)c1	.	.	/	/	/	/
O=C(Cc1ccc(Cl)cc1)OCc1nnc(-c2ccccc2)o1	.	.	.	.	.	.
O=C(NCCc1ccc(Cl)cc1)C(=O)NCC(c1ccco1)S(=O)(=O)c1ccc(Cl)cc1 (configuration not stated)	.	/	?	.	/	.
Cc1cccc(/C=c2\s/c(=C\C(=O)C(C)(C)C)[nH]c2=O)c1	.	.	.	.	.	.
